Bioassay records from PubChem BioAssay.
Compounds with a hit are over-represented: about 2.8% of the library has one in this group of screens.
SENP6 inh: inhibitors of human SENP6 protease | Q9GZR1 | Recombinant SENP6 catalytic domain, aminoluciferin luminescence | inhibition, % at 10 µM | 330,000 tested, 1.8% active | AID 2599;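 active means inhibition above about 50% at the single tested dose, limit read from the data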
SENP8 block-1: inhibitors of human SENP8 protease; inhibition, % at 20 µM; Q96LD8; 360,000 tested, 0.64% active; recombinant SENP8, Nedd8 substrate fluorescence; AID 602440; in the data active means inhibition mostly above about 40%, no sharp cut-off; inactive means mostly below about 27%
Target sequence (Q96LD8 whole entry, looked up): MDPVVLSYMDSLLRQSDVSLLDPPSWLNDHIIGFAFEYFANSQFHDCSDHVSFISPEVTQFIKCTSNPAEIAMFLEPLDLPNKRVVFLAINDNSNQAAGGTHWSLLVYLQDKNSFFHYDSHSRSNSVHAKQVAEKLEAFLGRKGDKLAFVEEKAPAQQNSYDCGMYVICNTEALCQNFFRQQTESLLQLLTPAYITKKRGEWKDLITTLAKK
SENP8 block-2: SENP8 protease inhibition | Q96LD8 | inhibition, % at 10 µM | AID 2540 | 330,000 tested, 1.2% active | purified SENP8, Z-RLRGG-aminoluciferin cleavage, luminescence; in the data active means inhibition above about 50%
Platelet DG rel: platelet dense granule release activity | human platelet-rich plasma, SFLLRN dense granule ATP release, luminescence | 300,000 tested, 0.22% active | inhibition, %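 (compounds screened at 7.5 µM in platelet-rich plasma)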;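 active means mean replicate score, as percent of positive control, at or above 50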
SENP7 inh: SENP7 protease inhibition; 330,000 tested, 1.5% active; recombinant SENP7, Z-RLRGG-aminoluciferin luminescence, 40 min; inhibition, % at 5 µM; Q9BQF6; AID 434973;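 active means inhibition above about 50% at the single test dose, limit read from the data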
Target sequence (Q9BQF6 706-1050 limits assumed): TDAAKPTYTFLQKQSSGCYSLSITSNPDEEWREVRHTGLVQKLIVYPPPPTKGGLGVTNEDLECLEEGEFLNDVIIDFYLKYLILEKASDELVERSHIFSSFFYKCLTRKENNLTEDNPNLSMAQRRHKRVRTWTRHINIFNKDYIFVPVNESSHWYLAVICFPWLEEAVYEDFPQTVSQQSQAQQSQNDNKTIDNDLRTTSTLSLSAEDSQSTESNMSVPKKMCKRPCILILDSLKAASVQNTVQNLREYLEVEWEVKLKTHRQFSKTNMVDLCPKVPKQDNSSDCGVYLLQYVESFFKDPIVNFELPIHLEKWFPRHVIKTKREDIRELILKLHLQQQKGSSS
HSP90 refold inh: inhibitors of HSP90 luciferase refolding in rabbit reticulocyte lysate; luciferase refolding luminescence, 3 h; inhibition, % at 5.6 µM; 290,000 tested, 0.91% active;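 active means inhibition above the screen-wide mean plus 3 SD, computed separately per campaign, cut at about 16% in these data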;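 further: inhibitors lower the luminescence because luciferase stays unfolded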
SENP8 conf: confirmation of human SENP8 protease inhibitors; inhibition, % at 25 µM; 1,400 tested, 15% active; AID 624319; shares compounds with SENP8 block-1; purified SENP8, Nedd8-AMC/pro-Nedd8 cleavage fluorescence, 30 min; in the data active means inhibition mostly above about 39%, no sharp cut-off; inactive means mostly below about 34%
Of the large screens only hits and unclear results are named; the others gave an inactive call (follow-up assays come after a bar, where shown).

CCC(C)NCCOc1ccc(C)cc1[N+](=O)[O-] (stereo not given)	SENP8 block-1 40 (no result: SENP6 inh, SENP8 block-2, SENP7 inh) | SENP8 conf inactive
O=S(=O)(c1cc(Cl)c(Cl)cc1Cl)N1CCN2CCCC2C1 (stereo not given)	none
CCCCc1nnc(NC(=O)CC(=O)Nc2ccccc2C(=O)O)s1	none
O=C(c1cccnc1)c1cccnc1	none
CN(C)c1ccc(N2CN=C3SCC(=O)N3C2)cc1	SENP8 block-1 52 | SENP8 conf inactive
CCN(CC)c1ccc(N=Cc2ccc(N(CC)CC)cc2O)cc1	SENP8 block-1 58 | SENP8 conf inactive
Cc1cc(SCC(=O)OCC(=O)N(CCC#N)c2ccccc2)nc2ccccc12	none (no result: HSP90 refold inh)
N#CC1(CCCN2CCCCC2)c2ccccc2CCc2ccccc21	SENP8 block-1 41 (no result: HSP90 refold inh) | SENP8 conf inactive
Cc1ccc(-n2nc(C)c(C(=O)O)n2)c(C)c1	none
CCCS(=O)(=O)NC(=O)C1(C)CCN(C(=O)c2ccc(F)c(Cl)c2)C1 (stereo not given)	none (no result: SENP6 inh, SENP8 block-2, Platelet DG rel, SENP7 inh, HSP90 refold inh)
Cc1[nH]n2c(=O)cc(-c3ccc([N+](=O)[O-])cc3)nc2c1-c1ccccc1	SENP8 block-1 44 (no result: Platelet DG rel) | SENP8 conf inactive
O=C(O)c1ccc(N/N=C/C=C/c2ccc([N+](=O)[O-])o2)cc1	SENP8 block-1 45 | SENP8 conf inactive
O=C(NC(=S)N1CCN(C/C=C/c2ccccc2)CC1)c1c(F)cccc1F	SENP8 block-1 43 | SENP8 conf inactive
CCN(CC)C(=O)CSc1n[nH]c(=S)n1N	SENP8 block-1 44 | SENP8 conf inactive
COc1ccccc1OCCCCN1CCN(c2ccccc2OC)CC1	SENP8 block-1 48 | SENP8 conf inactive
COc1ccccc1CNC(=O)CSc1nc(-c2ccccc2)cn1N	none
Nc1ccc(N=Nc2ccccc2)c2ccccc12	none
Cc1ccc(C(=O)N/C(=C\c2ccc(-c3cccc([N+](=O)[O-])c3)o2)C(=O)NCCCN2CCOCC2)cc1	none
COc1cccc(C(=O)NCCCNC(=O)c2ccccn2)c1	none
C/C(=N/NC(=O)CN(c1ccccc1)S(=O)(=O)c1ccccc1)c1ccccc1O	none
CCCOc1ccc(C(F)(F)F)cc1NC(=O)C1CC(=O)N(Cc2ccco2)C1 (stereo not given)	none (no result: Platelet DG rel, HSP90 refold inh)
Cc1cc2c(N)cccc2nn1	SENP6 inh 91, SENP8 block-1 114, SENP8 block-2 95 | SENP8 conf 45
O=C(O)CC1c2ccccc2CCN1S(=O)(=O)c1cccs1 (stereo not given)	SENP8 block-1 43 (no result: HSP90 refold inh) | SENP8 conf inactive
CCOc1ccc(N2C(=O)Cc3ccccc3C2=O)cc1	SENP8 block-1 75 | SENP8 conf inactive
Cc1ccc(C(=O)Nc2nnn(C)n2)cc1	none
CCOC(=O)c1ccc(NC(=O)CCN2C(=O)C3CC=CCC3C2=O)cc1 (stereo not given)	SENP8 block-1 34 (no result: Platelet DG rel, HSP90 refold inh) | SENP8 conf inactive
COc1ccc(NC2CS(=O)(=O)CC2NCc2ccccc2)cc1 (stereo not given)	SENP8 block-1 40 | SENP8 conf inactive
CCN1CCN(S(=O)(=O)c2ccc(C(C)(C)C)cc2)CC1	none
COc1ccc(C(=O)N/C(=C\c2ccc(-c3cccc([N+](=O)[O-])c3)o2)C(=O)NCCCN2CCOCC2)cc1	SENP8 block-1 35 (no result: SENP6 inh, SENP8 block-2, Platelet DG rel, SENP7 inh, HSP90 refold inh) | SENP8 conf inactive
O=S(=O)(c1ccc(Br)s1)N1CCC2(CC1)OCCO2	none
CCc1cccc(N(CC(=O)NC2CCCCC2)C(=O)c2csnn2)c1	none
Cc1nonc1OC(C)CNc1ccc([N+](=O)[O-])cc1 (stereo not given)	SENP8 block-1 46 | SENP8 conf inactive
O=C(/C=C/c1ccccc1Cl)Nc1ccc2c(c1)C(=O)NC2=O	none
O=C(c1cc(-c2ccccc2Cl)on1)N1CCN(C(=O)c2ccco2)CC1	SENP8 block-1 43 | SENP8 conf inactive
Cc1nn(Cc2ccc(Cl)c(Cl)c2)c(C)c1NC(=O)c1cn(-c2ccccc2)nc1-c1ccccc1	SENP8 block-1 40 (no result: Platelet DG rel) | SENP8 conf inactive
Cc1ccc(N=C2N=C(N)c3ccccc32)c(C)c1	SENP8 block-1 42 (no result: Platelet DG rel) | SENP8 conf inactive
CNC(=S)N/N=C/c1ccc(-c2ccc(Cl)c([N+](=O)[O-])c2)o1	SENP8 block-1 33 | SENP8 conf inactive
COC(=O)Cc1c(C)nc2nc(-c3ccc(C)cc3)[nH]n2c1=O	SENP8 block-1 46 | SENP8 conf inactive
Cc1c(C(=O)Nc2cnccn2)oc2ccccc12	none
COc1cc2sc3ccc(-c4ccc(CN5CCOCC5)cc4)cc3c(=O)c2cc1OC	none (no result: Platelet DG rel, HSP90 refold inh)
Cc1cccc(N2N=C(C(=O)N3Cc4ccccc4CC3C(N)=O)CCC2=O)c1 (stereo not given)	none (no result: Platelet DG rel, HSP90 refold inh)
Cc1ccc(-c2ccc(/C=N/NC(=S)Nc3ccccc3)o2)cc1[N+](=O)[O-]	none
Cc1c(C(=O)N2CCN(CCc3ccccn3)CC2)oc2ccc(Cl)cc12	none
CCOc1cc(C(=S)N2CCOCC2)cc(Br)c1OS(=O)(=O)c1ccccc1	SENP8 block-1 42 | SENP8 conf 66
Cc1ccc(C(=O)NCC(=O)OCC(=O)N(CC(C)C)c2c(N)n(Cc3ccccc3)c(=O)[nH]c2=O)cc1	SENP8 block-1 32 (no result: HSP90 refold inh) | SENP8 conf inactive
Cc1ccc(S(=O)c2ccc([N+](=O)[O-])c3nonc23)cc1 (stereo not given)	SENP8 block-1 61 (no result: SENP6 inh, SENP8 block-2, Platelet DG rel, SENP7 inh, HSP90 refold inh) | SENP8 conf inactive
CC1CCN(c2ccc(C(=O)NCc3ccco3)cc2[N+](=O)[O-])CC1	SENP8 block-1 42 | SENP8 conf inactive
COc1ccccc1-c1cnc(C(O)c2c(C)cc(C)cc2C)[nH]1 (stereo not given)	none (no result: SENP6 inh, SENP8 block-2, Platelet DG rel, SENP7 inh, HSP90 refold inh)
O=C(NCc1cccs1)C1CCCN1C(=O)Nc1ccc(F)cc1 (stereo not given)	SENP8 block-1 41 | SENP8 conf inactive
O=c1[nH]cnc2c1ccn2C1OC(CO)C(O)C1O (stereo not given)	SENP8 block-1 41 (no result: SENP6 inh, SENP8 block-2, Platelet DG rel, SENP7 inh, HSP90 refold inh) | SENP8 conf inactive
O=[N+]([O-])c1cccc(-c2ccc(/C=N/NC(=S)Nc3cccc(F)c3)o2)c1	SENP8 block-1 52 | SENP8 conf inactive
Cc1ccc(S(=O)(=O)NC(CC(C)C)C(=O)N2CCCC2)cc1 (stereo not given)	none
CC(=O)c1ccc(-n2nnnc2SCC(=O)N2CCc3ccccc3C2)cc1	SENP8 block-1 61 (no result: SENP6 inh, SENP8 block-2, SENP7 inh) | SENP8 conf 79
O=C(N=Nc1c(O)[nH]c2ccccc12)c1ccc(CN2CCOCC2)cc1	none
O=C(CCCn1cnc([N+](=O)[O-])n1)Nc1cccc(Cl)c1Cl	none
Cc1ccnc(N/N=C/c2ccccc2)n1	none
